Most compounds without a hit are left out; they make up all but 9.2% or so of the library.
FLuc counter: counter-screen for miR-21 project: firefly luciferase inhibitors or activators | P08659 | purified FLuc, Km substrates, luminescence inhibition | Potency, µM (titrated, usually from 57.5 µM), inactives show top-dose activity change, negative = inhibition, most hits filed as inhibitors | actives 6.9% (n = 360,000);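 also: plate controls were vehicle for no effect and reference inhibitor for full effect; nearly all actives have a fitted effect of over 55% in size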
Target sequence (P08659 whole entry, looked up): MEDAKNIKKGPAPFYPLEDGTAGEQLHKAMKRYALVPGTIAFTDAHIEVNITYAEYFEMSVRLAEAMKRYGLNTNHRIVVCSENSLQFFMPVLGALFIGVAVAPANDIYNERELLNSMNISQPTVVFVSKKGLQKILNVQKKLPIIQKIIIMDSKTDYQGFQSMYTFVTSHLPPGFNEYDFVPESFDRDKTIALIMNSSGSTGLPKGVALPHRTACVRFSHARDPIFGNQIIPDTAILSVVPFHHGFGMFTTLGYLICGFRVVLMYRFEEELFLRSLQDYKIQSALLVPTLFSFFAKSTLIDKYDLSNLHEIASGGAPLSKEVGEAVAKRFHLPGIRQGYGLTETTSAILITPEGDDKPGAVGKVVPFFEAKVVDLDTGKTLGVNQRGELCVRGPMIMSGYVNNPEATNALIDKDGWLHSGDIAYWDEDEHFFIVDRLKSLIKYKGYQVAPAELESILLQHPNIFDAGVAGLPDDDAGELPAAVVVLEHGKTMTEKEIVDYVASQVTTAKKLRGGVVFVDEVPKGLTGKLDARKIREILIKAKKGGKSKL
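Biochemical qHTS of compounds, final roughly 60 µM downward over six points, against 10 nM purified firefly luciferase using Km concentrations of substrates (10 uM D-luciferin, 10 uM ATP) in Tris acetate pH 7.5 buffer; luminescence output.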
NPC1 promoter act: activates the NPC1 promoter; Potency, µM (titrated, usually from 9.22 µM), without a hit: at the top dose activation, most hits filed as activators; actives 2.4% (n = 320,000); Huh7 NPC1 promoter luciferase reporter, 24 h; also: % of control where 0% means no effect; nearly all actives have a fitted effect of over 60% in size
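Quantitative HTS used a cell-based reporter: Huh7 cells stably bearing the NPC1 promoter upstream of luciferase were treated with compounds for 24 h, and promoter activation was read as luminescence.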
ELG1 repair inh: ELG1-dependent DNA repair inhibition; HEK293T ELG1-luciferase reporter, luminescence, 16 h; DNA damage induced by 5-fluorouridine; Potency, µM (doses to about 46.1 µM), inactives show at the top dose activity change, negative = inhibition, hits mostly inhibitors; actives 2.3% (n = 330,000); also: % is scaled to controls: 0 for no effect and ±100 for the full control effect; nearly all actives have a fitted effect of over 55% in size
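In this reporter screen, reduction of luminescence relative to DMSO vehicle indicated activity. Compounds and 5-fluorouridine were added together to 2,000 cells per well, incubated for 16 hr at 37 °C, then developed with ONE-Glo.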
SMN2 splice enh: enhancers of SMN2 splice variant expression; actives 2.8% (n = 210,000); Potency, µM (titrated, usually from 46.1 µM), without a hit: top-dose activity change, positive = activation, most hits filed as activators; HEK293 SMN2-luciferase splicing reporter, luminescence, 30-36 h; also: % of control where 0% means no effect; nearly all actives have a fitted effect of over 55% in size
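HEK293 cells carry an SMN2 […]–luciferase reporter in which exon 7 inclusion puts luciferase in frame. Cells were plated 10-12 h before compound addition, then incubated 30-36 h at 37C. ONE-Glo luminescence was read; sodium butyrate at 4.5 mM final served as control.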
Rab9 promoter act: Rab9 promoter activation; actives 2.8% (n = 320,000); AID 485297; Huh7 Rab9 promoter-luciferase reporter, luminescence, 24 h; Potency, µM (titrated, usually from 9.22 µM), inactives show top-dose activation, negative = inhibition, usual class: activators; also: % of control where 0% means no effect; nearly all actives have a fitted effect of over 60% in size
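Cells were plated at 1500 per well in reduced-serum medium with 10% FBS and left 2 h. Compound in DMSO was then added for 24 h at 37 °C. Reporter signal was read by luminescence after 10 min with luciferase detection reagent.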
ELG1 genotox: genotoxicity induction in ELG1-luciferase HEK293T cells | Potency, µM (titrated, usually from 46 µM), without a hit: at the top dose activity change, positive = activation, actives largely listed as activators | actives 1.3% (n = 330,000) | HEK293T ELG1-luciferase reporter, luminescence, 16 h | AID 504466; also: % of control where 0% means no effect; nearly all actives have a fitted effect of over 60% in size
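After overnight (16 hr) compound treatment at 37 °C, ELG1-luciferase HEK293T cells were lysed with ONE-Glo; luminescence quantified 30 min later at room temperature.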
* hit, by the source's call; [ ] = remark or other dose. Calls follow the shape of the dose curve; as a rule, active = well fitted curve in the direction sought with a large enough effect; inconclusive = small, poorly fitted or top-dose-only effect, or another doubt; inactive = no such curve, though single readings can be large; an effect the other way counts as inactive or inconclusive. Potency is read from the fitted curve at half-maximal effect.

`COc1ccc(/C=C(\C#N)C(=O)NCc2cccs2)cc1OC` gave FLuc counter -13%, NPC1 promoter act -3%, ELG1 repair inh -4%, SMN2 splice enh 2%, Rab9 promoter act 0% and ELG1 genotox 0%.
For COc1ccc(CNC(=O)CCC2N=C3c4ccccc4N=C(SCc4cccc(F)c4)N3C2=O)cc1 (stereo not drawn) the results were FLuc counter 5%.
Screening COCC(=O)N1CCC2(CC1)CCN(C(=O)NC(C)C)CC2 returned SMN2 splice enh -4%.
`COc1ccc(Nc2nc(NCC3CCCO3)c3ccccc3n2)c(OC)c1` (stereo not drawn) gave FLuc counter 24µM*, NPC1 promoter act -3%, ELG1 repair inh 13µM*, SMN2 splice enh -44%, Rab9 promoter act -6% and ELG1 genotox -21%.
Screening Cc1cc(C(=O)N/N=C\c2cc(C(C)(C)C)c(O)c(C(C)(C)C)c2)n[nH]1 returned FLuc counter 1%, NPC1 promoter act -3%, ELG1 repair inh -19%, Rab9 promoter act 0% and ELG1 genotox -39%.
For O=C(Nc1nnc(-c2ccncc2)o1)c1ccc(Br)s1 the results were FLuc counter inconclusive, NPC1 promoter act -2%, ELG1 repair inh 8.2µM*, SMN2 splice enh -61%, Rab9 promoter act -6% and ELG1 genotox -7%.
Screening CCc1cccc(C)c1NC(=O)COC(=O)Cn1c(C)csc1=O returned FLuc counter 2%, NPC1 promoter act 8%, ELG1 repair inh -2%, Rab9 promoter act 1% and ELG1 genotox 2%.
COc1ccc(NC(=O)N2CC3(CCN(S(=O)(=O)c4ccccc4)CC3)C2)cc1 was read as SMN2 splice enh -3%.
Screening CCCc1ccc(-c2cc(C(=O)NC3=NCCS3)c3ccccc3n2)cc1 returned FLuc counter 0.34µM*, NPC1 promoter act 1.1µM*, ELG1 repair inh inconclusive, Rab9 promoter act 4.5µM* and ELG1 genotox inconclusive.
Screening CCOc1ccc(NC(=O)Cn2nnc(C(=O)OC)c2C(=O)OC)cc1 returned FLuc counter -5% and SMN2 splice enh 0%.
Screening CC1CCCN(C(=O)COC(=O)c2cc(-c3cccs3)nn2-c2ccccc2)C1 (stereo not drawn) returned FLuc counter -4%, NPC1 promoter act 0%, ELG1 repair inh 6%, Rab9 promoter act 9% and ELG1 genotox -2%.
For CCCOc1ccc(CNC(=O)Cc2cccs2)cc1 the results were FLuc counter 19µM*, NPC1 promoter act inconclusive, ELG1 repair inh inconclusive, Rab9 promoter act inconclusive and ELG1 genotox inconclusive.
COc1cccc(C(=O)Nc2ccccc2-c2nnc(-c3cccc(OC)c3)o2)c1 was read as FLuc counter 2.7µM* and SMN2 splice enh 3%.
Screening CCc1ccc(C(=O)C(C)OC(=O)CNS(=O)(=O)c2ccc(C)cc2)cc1 (stereo not drawn) returned FLuc counter 7%, NPC1 promoter act -4%, ELG1 repair inh 0%, Rab9 promoter act 5% and ELG1 genotox 1%.
Screening Cc1cc(NC(=O)CSc2nnc(-c3ccc4c(c3)OCCO4)o2)no1 returned FLuc counter inconclusive, NPC1 promoter act inconclusive, ELG1 repair inh inconclusive, SMN2 splice enh 7.1µM*, Rab9 promoter act inconclusive and ELG1 genotox inconclusive.
`CC(=O)c1cccc(NC(=O)N2CCc3ccccc3C2)c1` gave FLuc counter 13µM*, NPC1 promoter act 4µM*, ELG1 repair inh inconclusive, SMN2 splice enh 21%, Rab9 promoter act inconclusive and ELG1 genotox inconclusive.
`CCNC(=S)Nc1ccc(-c2nc3ccccc3[nH]2)cc1` gave FLuc counter 11µM*, NPC1 promoter act 3.2µM*, ELG1 repair inh inconclusive, Rab9 promoter act 1.1µM* and ELG1 genotox inconclusive.
Screening COc1ccc(-n2ccc(-c3nn(-c4cccc(C(F)(F)F)c4)ccc3=O)n2)cc1 returned FLuc counter -2%, NPC1 promoter act -8%, ELG1 repair inh 8.2µM*, SMN2 splice enh -18%, Rab9 promoter act -1% and ELG1 genotox -1%.
Screening O=C(NCCc1ccccc1)c1cc(Sc2cccc(Cl)c2)nc2ccccc12 returned FLuc counter 2%.
For Cc1cccc(NC(=O)CSc2nnc3[nH]c(=O)cc(-c4ccccc4)n23)c1C the results were FLuc counter 3µM*.
For Cc1ccc(C(=O)Nc2cccc(C(=O)N/N=C/c3ccccc3F)c2)cc1 the results were FLuc counter 5.4µM*, NPC1 promoter act 2µM*, ELG1 repair inh inconclusive, Rab9 promoter act 1.6µM* and ELG1 genotox inconclusive.
Screening Cc1ccc(NC(=O)Cn2nnc(C(=O)Nc3ccc(C)c(C)c3)c2N)cc1 returned FLuc counter inconclusive, NPC1 promoter act -1%, ELG1 repair inh 14%, SMN2 splice enh 2%, Rab9 promoter act -3% and ELG1 genotox 9%.
CCOC(=O)C1=C(O)/C(=C/c2ccccn2)SC1=Nc1ccc(Cl)cc1 was read as FLuc counter 2%, NPC1 promoter act -5%, ELG1 repair inh 21µM*, SMN2 splice enh -26%, Rab9 promoter act 1% and ELG1 genotox -4%.
For O=S(=O)(Nc1cccc(-c2ccc3nncn3n2)c1)c1ccc(Cl)s1 the results were FLuc counter -15%, NPC1 promoter act -4%, ELG1 repair inh 11%, SMN2 splice enh 8%, Rab9 promoter act 1% and ELG1 genotox 5%.
For COc1ccccc1NC(=O)c1sc2cccc(Cl)c2c1Cl the results were FLuc counter -14% and SMN2 splice enh -10%.
For Cc1cc(C)n2c(Nc3ccc(Cl)cc3)c(-c3ccsc3)nc2n1 the results were FLuc counter -11% and SMN2 splice enh 7%.
Screening COc1ccc(/C(N)=N/OC(=O)CCC2CCCC2)cc1 returned FLuc counter 5%, NPC1 promoter act 1%, ELG1 repair inh -3%, Rab9 promoter act 9% and ELG1 genotox -1%.
Screening Clc1ccc(-c2nnc(-c3cccc4ccccc34)o2)cc1Cl returned FLuc counter -5%, NPC1 promoter act 27%, ELG1 repair inh inconclusive, SMN2 splice enh -4%[9.22 µM], Rab9 promoter act inconclusive and ELG1 genotox 0%.
`CC(=O)c1cccc(Nc2ccc(-c3ccccc3F)nn2)c1` gave FLuc counter 5.4µM*, NPC1 promoter act 2.8µM*, ELG1 repair inh inconclusive, SMN2 splice enh 11µM*, Rab9 promoter act 2.2µM* and ELG1 genotox 13%.

Screens from PubChem.
